The results in this text go back to PubChem BioAssay (NCI).

This is part of a sample that, as a whole, favours compounds with a hit. Of some 79,000 tested, about 15% had one in any assay. A number with no mark means an inactive call. Active and inactive are the calls of the source. Rule as the data show it: active = growth inhibition above about 70%; inactive = the rest.

One assay can be described thus: NCI Yeast Anticancer Drug Screen. Data for the sgs1 mgt1 strain (AID 161).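 Also: 0% = growth of cultures given vehicle only.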 As to conditions: S. cerevisiae sgs1 mgt1 strain, at 50.0 µM, hits give high values. Put shortly: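 Read-out: growth inhibition vs vehicle controls. Cells: mutant yeast strain deficient in DNA damage repair.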
Consider `C[N+](C)(C)C1(Cc2ccccc2)c2ccccc2-c2ccc(Cl)cc21` (stereo not given), for which the growth inhibition was 21.2%.
As to `N#CC(c1cnc2ccccc2n1)c1cccc2ccccc12` (stereo not given), the growth inhibition was 1%.
Same read-out and setting: in the case of `O=[N+]([O-])c1ccc(S(=O)(=O)Nc2c([N+](=O)[O-])cc([N+](=O)[O-])c3ccccc23)cc1` it was 21.4%; in that of `N#CC(C#N)=C1C=Cc2ccccc2O1`, 0.9%; in that of `N#CC(=C1CCCCC1)c1ccccc1`, -21.6%.
The same measure, in the same setting: in the case of `CC(=O)OCCn1cnc2c(NCC=C(C)C)ncnc21` it was -40%; in that of `Cc1ccc([Si](C)(C)c2ccccc2)cc1`, -2.65%; in that of `COC(=O)c1cc([N+](=O)[O-])cc2ccccc12`, 19.1%.
As to `Cn1c(N)c(C(=O)/C=C/c2ccccc2)c(=O)n(C)c1=O`, the growth inhibition is 17.9%.
Still for that read-out and setting: under `CC1CN(c2ccc(Cl)cc2)CC(C)OC(=O)O1` (stereo not given) stands 5.65%; under `CCc1c(Cl)nc(N)nc1Nc1ccc(C)cc1`, -11.2%; under `CC[C@H]1CN(C)[C@H]2Cc3c([nH]c4ccccc34)C(=O)C[C@H]1C2C(=O)OC` (stereo not given in full), 6.95%.
Regarding `CC(=O)N(C)c1ccc(N=CN(C)C)cc1`, the growth inhibition is -34.3%.
Same read-out and setting: under `CN=[N+]([O-])c1ccccc1` stands 4.35%; under `O=C(O)c1ccc(C2CCCCC2O)cc1` (stereo not given), -9.2%.
Take `CCCCCCCC(CCCCCCC)C(=O)OCCO`: the growth inhibition was 3.7%.
On to `S=C1Cc2c(-c3ccccc3)cc(-c3ccc(Cl)cc3)nc2-c2ccccc2N1`, for which the growth inhibition was 5.65%.
Still for that read-out and setting: under `COc1ccc(CCN=C2CCC(C(=O)NCCc3ccc(OC)c(OC)c3)N2)cc1OC` (stereo not given) stands 2.6%; under `CCCCCCCCCCC1OCC(CC)([N+](=O)[O-])CO1` (stereo not given), 18.3%.
In the case of `CCOC(=O)c1ccc(NC(=O)/C=C/c2ccccc2)cc1`, the growth inhibition was 17.4%.
As to `CCN(CC)CCOCC(=O)Nc1ccccc1C`, the growth inhibition is 4.95%.
In the case of `CCCCCCCCC1CCC(=O)O1` (stereo not given), the growth inhibition was 16.7%.
With `CCCCCC1OCC(C)(C)CO1`, the growth inhibition is -5.45%.
On to `O=[N+]([O-])c1cccc(-c2cc3ccccn3c2)c1`, for which the growth inhibition is 13.8%.
With `C(=Nc1ccc(N2CCOCC2)cc1)c1ccc2c(c1)OCO2`, the growth inhibition was -15.2%.
As for `CCOC(=O)C(CN)c1ccccc1` (stereo not given), the growth inhibition is 8.1%.
Regarding `Cc1cc2c3ccccc3n(C)c2c2c1C(=O)c1ccccc1C2=O`, the growth inhibition is 3.3%.
Turning to `CCOc1ccc(C2=NN(CC)C(=O)C(C3C(=O)N(c4ccccc4)N=C3C)C2)cc1` (stereo not given), the growth inhibition is -0.35%.
As for `CNc1ccc2c(c1)C(=O)c1ccccc1-2`, the growth inhibition is -5.55%.
As for `CCN(CC)CCC(=O)O[C@H]1CC[C@H](CC(C)[C@H]2CC(=O)C(C)C=C(C)[C@H](OC(=O)CCN(CC)CC)C(OC)C(=O)[C@@H](C)CC(C)/C=C/C=C/C=C(C)C(OC)CC3CC[C@H](C)[C@](O)(O3)C(=O)C(=O)N3CCCCC3C(=O)O2)CC1OC` (stereo not given in full), the growth inhibition is 92.8% (active).
Regarding `CNC(C)C#N` (stereo not given), the growth inhibition was -11.9%.
Take `Cc1ccc(NCCN)c2c(=O)c3cc(O)ccc3sc12`: the growth inhibition is 40.4%.
For `Cc1cc2ccccc2n1C`, the growth inhibition is 39.5%.
On the same count and under the same terms, under `O=C(/C=C(\N=P(c1ccccc1)(c1ccccc1)c1ccccc1)C(F)(F)C(F)(F)C(F)(F)C(F)(F)C(F)(F)C(F)(F)C(F)(F)F)c1ccccc1` stands -17.3%; under `OC(CCl)CN1CCN(CC(O)CCl)CC1` (stereo not given), 2.55%.
Regarding `CC(C)(C)OC(=O)NC(CC(N)=O)C(=O)O` (stereo not given), the growth inhibition is 8.9%.
Turning to `CN(C)Cc1ccccc1C(=C(c1ccccc1)c1ccccc1)c1ccccc1`, the growth inhibition is -8%.
Regarding `CC[N+](C)(CC)c1cccc(OC(=O)N2CCCCC2)c1`, the growth inhibition is 16.4%.
With `COC(=O)c1sc2c(=O)c(C(=O)OC)c(C(=O)OC)sc2c(=O)c1C(=O)OC`, the growth inhibition is 54.3%.
On the same count and under the same terms, in the case of `CCOC(=O)C1=C(C)NC(C)=C(C(=O)OCC)C1C` it was 4.5%.

A further assay in a line: NCI Yeast Anticancer Drug Screen. Data for the cln2 rad14 strain (AID 165).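 Also: 0% = growth equal to vehicle treated cultures.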 As to conditions: S. cerevisiae cln2 rad14 strain, at 50.0 µM, hits give high values. Put shortly: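 The screen exposed genetically defined yeast (cln2 rad14) to test compounds and scored growth inhibition relative to vehicle-treated controls.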
On to `C[N+](C)(C)C1(Cc2ccccc2)c2ccccc2-c2ccc(Cl)cc21` (stereo not given), for which the growth inhibition is -15.8%.
As for `N#CC(c1cnc2ccccc2n1)c1cccc2ccccc12` (stereo not given), the growth inhibition was -5.75%.
With `O=[N+]([O-])c1ccc(S(=O)(=O)Nc2c([N+](=O)[O-])cc([N+](=O)[O-])c3ccccc23)cc1`, the growth inhibition is 12.7%.
The same measure, in the same setting: under `N#CC(C#N)=C1C=Cc2ccccc2O1` stands 5.15%; under `N#CC(=C1CCCCC1)c1ccccc1`, -5.75%.
Regarding `CC(=O)OCCn1cnc2c(NCC=C(C)C)ncnc21`, the growth inhibition is 0.75%.
For `Cc1ccc([Si](C)(C)c2ccccc2)cc1`, the growth inhibition is 7.7%.
Turning to `COC(=O)c1cc([N+](=O)[O-])cc2ccccc12`, the growth inhibition is 11.3%.
Take `Cn1c(N)c(C(=O)/C=C/c2ccccc2)c(=O)n(C)c1=O`: the growth inhibition was 17.1%.
In the case of `CC1CN(c2ccc(Cl)cc2)CC(C)OC(=O)O1` (stereo not given), the growth inhibition is 22.9%.
Turning to `CCc1c(Cl)nc(N)nc1Nc1ccc(C)cc1`, the growth inhibition was -25%.
On to `CC[C@H]1CN(C)[C@H]2Cc3c([nH]c4ccccc34)C(=O)C[C@H]1C2C(=O)OC` (stereo not given in full), for which the growth inhibition is 12.6%.
In the case of `CC(=O)N(C)c1ccc(N=CN(C)C)cc1`, the growth inhibition was -11.8%.
`CN=[N+]([O-])c1ccccc1`: the growth inhibition is 15.2%.
Still for that read-out and setting: under `O=C(O)c1ccc(C2CCCCC2O)cc1` (stereo not given) stands -14.6%; under `CCCCCCCC(CCCCCCC)C(=O)OCCO`, -21.8%; under `S=C1Cc2c(-c3ccccc3)cc(-c3ccc(Cl)cc3)nc2-c2ccccc2N1`, 2.55%.
With `COc1ccc(CCN=C2CCC(C(=O)NCCc3ccc(OC)c(OC)c3)N2)cc1OC` (stereo not given), the growth inhibition is -1.3%.
Turning to `CCCCCCCCCCC1OCC(CC)([N+](=O)[O-])CO1` (stereo not given), the growth inhibition was -46.4%.
As for `CCOC(=O)c1ccc(NC(=O)/C=C/c2ccccc2)cc1`, the growth inhibition was -24.3%.
With `CCN(CC)CCOCC(=O)Nc1ccccc1C`, the growth inhibition is -37.5%.
Consider `CCCCCCCCC1CCC(=O)O1` (stereo not given), for which the growth inhibition was 7.45%.
For `CCCCCC1OCC(C)(C)CO1`, the growth inhibition was -9.3%.
Consider `O=[N+]([O-])c1cccc(-c2cc3ccccn3c2)c1`, for which the growth inhibition is 5.6%.
With `C(=Nc1ccc(N2CCOCC2)cc1)c1ccc2c(c1)OCO2`, the growth inhibition is -49.5%.
With `CCOC(=O)C(CN)c1ccccc1` (stereo not given), the growth inhibition was -32.9%.
Same read-out and setting: under `Cc1cc2c3ccccc3n(C)c2c2c1C(=O)c1ccccc1C2=O` stands 5.45%.
Same read-out and setting: in the case of `CCOc1ccc(C2=NN(CC)C(=O)C(C3C(=O)N(c4ccccc4)N=C3C)C2)cc1` (stereo not given) it was -30.9%; in that of `CNc1ccc2c(c1)C(=O)c1ccccc1-2`, 19.9%; in that of `CCN(CC)CCC(=O)O[C@H]1CC[C@H](CC(C)[C@H]2CC(=O)C(C)C=C(C)[C@H](OC(=O)CCN(CC)CC)C(OC)C(=O)[C@@H](C)CC(C)/C=C/C=C/C=C(C)C(OC)CC3CC[C@H](C)[C@](O)(O3)C(=O)C(=O)N3CCCCC3C(=O)O2)CC1OC` (stereo not given in full), 89.3% (active).
Regarding `CNC(C)C#N` (stereo not given), the growth inhibition is -19.6%.
For `Cc1ccc(NCCN)c2c(=O)c3cc(O)ccc3sc12`, the growth inhibition is 25.1%.
On the same count and under the same terms, in the case of `Cc1cc2ccccc2n1C` it was 10.1%; in that of `O=C(/C=C(\N=P(c1ccccc1)(c1ccccc1)c1ccccc1)C(F)(F)C(F)(F)C(F)(F)C(F)(F)C(F)(F)C(F)(F)C(F)(F)F)c1ccccc1`, 0.65%.
Consider `OC(CCl)CN1CCN(CC(O)CCl)CC1` (stereo not given), for which the growth inhibition was 13.5%.
`CC(C)(C)OC(=O)NC(CC(N)=O)C(=O)O` (stereo not given): the growth inhibition was -33.5%.
For `CN(C)Cc1ccccc1C(=C(c1ccccc1)c1ccccc1)c1ccccc1`, the growth inhibition was -23.6%.
Same read-out and setting: in the case of `CC[N+](C)(CC)c1cccc(OC(=O)N2CCCCC2)c1` it was 0.2%.
Same read-out and setting: in the case of `COC(=O)c1sc2c(=O)c(C(=O)OC)c(C(=O)OC)sc2c(=O)c1C(=O)OC` it was -1.1%; in that of `CCOC(=O)C1=C(C)NC(C)=C(C(=O)OCC)C1C`, -10.5%.
